Measured values taken from PubChem BioAssay AID651640 (Broad Institute, 2012).
Values joined by “and” are separate entries in the source; they are usually repeats but may differ in a detail not shown here. Identical values can stand only once. In all, about 350,000 compounds went through this assay and about 6,000 (1.7%) were called active. About 5% were inconclusive and are not listed. Cut-off read from the data, not from the text of the source: active = CPE inhibition above about 20% (passing the limit was not always enough); inconclusive = no clear call, values can overlap the other calls; tested in BHK-21 cells. The list comes from a sample in which actives are over-represented; it also holds similar structures and randomly drawn compounds. The source holds several records for some structures; these can differ, active in one and inactive in another.

Assay: protection of cells from dengue 2 killing – plate reader, single concentration, primary screen (AID 651640);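 note: 0% = median of neutral control wells and 100% = median of positive control wells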
Settings: DENV2-infected cells, cytopathic effect rescue, at 9.99 µM, stronger effect = higher value

Compound	CPE inhibition
Cc1ccc(C(=O)C(=S)N2CCOCC2)cc1	41.4% (active)
C[C@@H]1CN([C@@H](C)CO)C(=O)c2cc(NC(=O)Cc3ccccc3)ccc2O[C@@H]1CN(C)Cc1ccc(Oc2ccccc2)cc1	-2.18% (inactive)
COC(=O)[C@]12C[C@H](CC(=O)NCc3ccc(C)o3)C(=O)N(CCC3=CCCCC3)C1=C[C@H](C(C)(C)C)O[C@@H]2C	13.9% (inactive)
COc1ccccc1CN1[C@@H]2CNC[C@H]1C2c1ccc(-c2cccc(C#N)c2)cc1 (some centres undefined)	9% (inactive) and 53.2% (active)
C[C@@H]1CCCCO[C@@H](CN(C)C(=O)CCCN(C)C)[C@@H](C)CN([C@H](C)CO)C(=O)c2cc(NC(=O)Nc3ccc(F)cc3)ccc2O1	26.3% (active)
COC(=O)c1ccc(NC(=O)CSc2nc(N)c(NC(=O)c3ccc(Br)o3)c(=O)[nH]2)cc1	-4.82% (inactive)
Cc1cccc([C@@H]2[C@@H]3C(=O)N(C)C(=O)[C@@H]3[C@@H]3C(=O)Nc4ccccc4C(=O)N23)c1	30.1% (active)
Cc1ccc(S(=O)(=O)N[C@H]2C=C[C@@H](CC(=O)NCCc3ccncc3)O[C@@H]2CO)cc1	-2.51% (inactive)
CN1[C@@H]2CN(C(=O)C3CCCCC3)c3ccccc3[C@@H]2[C@@H]1CO	-5.31% (inactive)
C[C@@H]1CN([C@@H](C)CO)C(=O)c2cccc(N(C)C)c2O[C@@H]1CN(C)S(C)(=O)=O	1.61% (inactive)
COc1ccc(-c2sc3ccccc3c2-c2ccc(OCCN3CCOCC3)cc2)cc1	9.44% (inactive)
O=C(C[C@@H]1CC[C@H](NS(=O)(=O)c2cccc(F)c2)[C@H](CO)O1)N1CCCCC1	-2.32% (inactive)
COc1ccccc1-c1sc2ccccc2c1-c1ccc(Br)nc1	24.6% (active)
C[C@H]1CN([C@@H](C)CO)C(=O)c2cccc(NC(=O)CCCCCC(=O)Nc3ccccc3N)c2O[C@@H]1CN(C)CC1CCCCC1	1.77% (inactive)
C[C@@H]1CCCCO[C@@H](CN(C)C(=O)Cc2ccccc2)[C@H](C)CN([C@H](C)CO)C(=O)c2cc(NC(=O)Cc3ccccc3)ccc2O1	13.3% (inactive)
C/C=C/c1ccc2c(c1)O[C@H](CN(C)C(C)=O)[C@H](C)CN([C@H](C)CO)S2(=O)=O	-7.9% (inactive)
COCC(=O)N1[C@H](CO)[C@H](c2ccccc2-c2ccc(C)cc2)[C@@H]1C#N	-2.92% (inactive)
CO[C@@H]1CN(C)C(=O)c2ccc(NC(=O)c3ccccn3)cc2OC[C@@H](C)N(C(=O)C2CCCCC2)C[C@H]1C	-2.92% (inactive)
Cc1noc(C)c1S(=O)(=O)N(C)C[C@@H]1OCCCC[C@H](C)Oc2ccc(NC(=O)NC3CCCCC3)cc2C(=O)N([C@@H](C)CO)C[C@H]1C	-11.4% (inactive)
C[C@@H]1CN([C@H](C)CO)C(=O)c2cc(C#CCC3CCCC3)cnc2O[C@H]1CN(C)Cc1ccccn1	15.8% (inactive)

Compound	CPE inhibition
COc1ccc(C#Cc2ccc3c(c2)[C@]2(C(=O)N3)[C@H](c3ccccc3OCCO)N3[C@H](c4ccccc4)[C@H](c4ccccc4)OC(=O)[C@H]3[C@@H]2C(=O)N2CCCCCCC2)cc1	22.3% (active)
C/C=C/c1ccc([C@@H]2[C@@H](CO)N(C(C)=O)[C@H]2CN(C)C(=O)CN(C)C)cc1	8.38% (inactive)
COCCn1c(SCC(=O)Nc2ccccc2F)nc2c(c1=O)SCC2	69.8% (active)
C[C@H]1CN([C@@H](C)CO)S(=O)(=O)c2ccc(-c3cncnc3)cc2O[C@H]1CN(C)Cc1ccncc1	35.7% (active)
C[C@H]1CN([C@@H](C)CO)C(=O)c2cc(Br)cnc2O[C@@H]1CN(C)S(=O)(=O)c1ccc(F)cc1	-4.52% (inactive)
C[C@@H]1CN([C@H](C)CO)C(=O)c2cc(NC(=O)Cc3ccccc3)ccc2O[C@H]1CN(C)S(=O)(=O)c1cn(C)cn1	0.292% (inactive)
COc1ccc(C#Cc2cnc3c(c2)C(=O)N([C@H](C)CO)C[C@@H](C)[C@@H](CN(C)C(=O)CN(C)C)O3)cc1	33.2% (active)
COc1ccc2c3c(n(C)c2c1)[C@@H](CO)N(C(C)=O)CC31CCN(C(=O)C2CC2)CC1	-6.89% (inactive)
CN1C(=O)c2cc(NC(=O)c3cnccn3)ccc2OC[C@@H]2O[C@H](CC(=O)O)CC[C@@H]21	0.738% (inactive)
C[C@H]1CN([C@@H](C)CO)C(=O)Cc2cc(NC(=O)Nc3cccc4ccccc34)ccc2O[C@@H]1CN(C)S(C)(=O)=O	-2.56% (inactive)
Cc1ccc(C(=O)N2CCN(S(=O)(=O)N3CCOCC3)CC2)cc1	-4.28% (inactive)
CCS(=O)(=O)N1CC2(CN(C(=O)c3ccc(F)cc3)[C@@H](CO)c3c2c2ccc(OC)cc2n3C)C1	-7% (inactive)
CCCNC(=O)N1[C@@H]2CNC[C@H]1C2c1ccc(-c2ccccc2)cc1 (some centres undefined)	-5.46% (inactive) and 6.08% (inactive)
O=C(NCc1ccccc1)c1ccc(S(=O)(=O)Nc2cccc(C(F)(F)F)c2)cc1	2.44% (inactive)
O=C(Nc1ccc(-c2ccccc2)cc1)[C@@H]1[C@@H](CO)[C@@H]2Cn3c(cccc3=O)[C@H]1N2Cc1ccncc1	-0.731% (inactive)
CO[C@@H]1CN(C)C(=O)c2ccc(NS(=O)(=O)c3cn(C)cn3)cc2OC[C@H](C)N(CCC(F)(F)F)C[C@@H]1C	-5.08% (inactive)
COc1ccc(CN(C)C[C@H]2Oc3ccc(NC(=O)CCN4CCOCC4)cc3C(=O)N([C@@H](C)CO)C[C@H]2C)cc1	8.91% (inactive)
Cc1noc(C)c1NC(=O)N(C)C[C@@H]1Oc2cc(C#CCC(C)C)ccc2S(=O)(=O)N([C@H](C)CO)C[C@@H]1C	16.2% (inactive)
CN(C)CC(=O)N1CC2(C1)[C@H](c1ccccc1)[C@@H](CO)N2C(=O)C1CCCCC1	-1.45% (inactive)
CO[C@@H]1CN(C)C(=O)c2ccc(NS(C)(=O)=O)cc2OC[C@@H](C)N(C(=O)CC2CC2)C[C@@H]1C	-2.7% (inactive)

Compound	CPE inhibition
C[C@@H]1CN([C@H](C)CO)C(=O)Cc2cc(NC(=O)CCN3CCOCC3)ccc2O[C@H]1CN(C)CC1CC1	-0.438% (inactive)
CCCN1[C@H](C(=O)NC2Cc3ccccc3C2)[C@@H](CO)[C@@H]2Cn3c(cccc3=O)[C@@H]21	-9.85% (inactive)
CO[C@H]1CN(C)C(=O)c2ccc(NC(C)=O)cc2OC[C@H](C)N(CC2CC2)C[C@@H]1C	-14.7% (inactive)
CO[C@@H]1CN(C)C(=O)c2cc(NC(=O)C3CC3)ccc2OC[C@@H](C)N(Cc2ccc(F)cc2)C[C@@H]1C	3.49% (inactive)
Cc1ccccc1OCCC(=O)OCC(=O)NC(C)c1ccccc1 (centres undefined)	4.9% (inactive)
O=C(Cc1ccncc1)N[C@@H]1CC[C@H](CCn2cc(-c3ccccc3F)nn2)O[C@H]1CO	2.31% (inactive)
C[C@@H]1CN([C@H](C)CO)C(=O)c2cc(C#CCN(C)C)cnc2O[C@@H]1CN(C)C(=O)Cc1cccnc1	6.92% (inactive)
C[C@H]1CCCCO[C@H](CN(C)C(=O)NC2CCCCC2)[C@@H](C)CN([C@@H](C)CO)C(=O)c2cc(NC(=O)Nc3ccc4c(c3)OCO4)ccc2O1	34.9% (active)
CCCNC(=O)C[C@H]1C[C@@H]2c3cc(NC(=O)COC)ccc3O[C@@H]2[C@@H](CO)O1	-2.37% (inactive)
C/C=C/c1ccc2c(c1)O[C@H](CN(C)C(=O)c1ccc3c(c1)OCO3)[C@@H](C)CN([C@H](C)CO)S2(=O)=O	19.1% (inactive)
CCN(CC)S(=O)(=O)c1ccc(C)c(NC(=O)COc2ccc(Br)cc2Cl)c1	52.1% (active)
Cc1noc(C)c1NC(=O)N(C)C[C@@H]1Oc2ccc(NC(=O)Nc3ccc4c(c3)OCO4)cc2CC(=O)N([C@H](C)CO)C[C@H]1C	9.34% (inactive)
COc1ccc(NC(=O)N(C)C[C@H]2Oc3ccc(NS(=O)(=O)c4cccs4)cc3C(=O)N([C@@H](C)CO)C[C@H]2C)cc1	-6.98% (inactive)
C[C@@H]1CCCCO[C@H](CN(C)S(=O)(=O)c2cccs2)[C@H](C)CN([C@@H](C)CO)C(=O)c2cc(NS(=O)(=O)c3cccs3)ccc2O1	-8.04% (inactive)
O=C(O)C1CCCCC1C(=O)N1CCN(S(=O)(=O)c2ccc(F)cc2)CC1 (centres undefined)	70.6% (active)
C/C=C(\C)C(=O)NCCN1C2=NC[C@H](Cc3ccc(O)cc3)N2C[C@@H]1Cc1ccc(OC)cc1	77.3% (active)
COc1ccc(CN(C)C[C@@H]2Oc3ccc(NC(=O)Nc4ccc(F)cc4)cc3CC(=O)N([C@@H](C)CO)C[C@H]2C)cc1	2.99% (inactive)
CC(=O)N1[C@H](CN(C)S(=O)(=O)c2ccccc2)[C@H](c2ccccc2)[C@@H]1CO	15.4% (inactive)
S=C(Nc1ccc(Cl)cc1Cl)N1CCCC1	-8.93% (inactive)
